Shown are actives, neighbours in structure and some others; about 4.3% of the full set was active somewhere.
FAS TE block: FAS thioesterase domain inhibitors, primary screen, biochemical, fluorescence intensity, uHTS; Fatty acid synthase (Homo sapiens), P49327; recombinant FAS-TE, OMFH fluorogenic substrate, fluorescence endpoint; inhibition, % at 15 µM; 360,000 compounds, 0.67% hits; AID 602261, 2012;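 active means compounds whose normalised, plate-corrected inhibition of enzyme fluorescence in the single-dose primary screen is 50% or more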;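 further: 0% = DMSO with enzyme and 100% = substrate without enzyme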
ADAM10 inh: human ADAM10 inhibitors, primary screen, biochemical, QFRET, HTS | Disintegrin and metalloproteinase domain-containing protein 10 (Homo sapiens), O14672 | recombinant ADAM10, EDANS/DABCYL FRET peptide cleavage, 3 h | inhibition, % at 7 µM | 370,000 compounds, 0.62% hits;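 active means inhibition above a per-campaign cutoff equal to the mean of compounds falling between control-based bounds plus 3 SD, cut at about 20% in these data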;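 further: 0% = DMSO wells while the 100% control is not disclosed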
ADAM17 inh: ADAM17 inhibitors, primary screen, biochemical, QFRET; recombinant ADAM17, EDANS/DABCYL FRET peptide cleavage; inhibition, % at 6.95 µM; 370,000 compounds, 0.83% hits; AID 720648, 2013;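 active means inhibition above the mean of compounds lying between control limits plus 3 SD, set per campaign, cut at about 8.5% in these data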;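 further: 0% = DMSO-only wells as the low control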
GRIN3A LBD mod: binders of NR3A ligand-binding domain, primary screen, biophysical, differential scanning fluorimetry, uHTS; Tm shift relative to glycine control, % at 25 µM; Glutamate receptor ionotropic, NMDA 3A (GRIN3A) ligand-binding domain; 340,000 compounds, 2.5% hits; NR3A LBD differential scanning fluorimetry, Tm shift; 0% = protein alone, 100% = glycine-bound protein;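 active means melting temperature shift of at least 10% of the positive control shift, at one fixed dose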
sPLA2-III inh: human group III sPLA2 inhibitors, primary screen, biochemical, QFRET, BODIPY PC-A2 liposome substrate. Group 3 secretory phospholipase A2 (Homo sapiens), Q9NZ20. QFRET BODIPY PC-A2 liposome hydrolysis, fluorescence. inhibition, % at 12.2 µM. 370,000 compounds, 0.56% hits. AID 743126, 2013;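 active means inhibition above mean plus 3 SD of compounds lying within the high and low control bounds, cut at about 19% in these data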;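 further: 0% = median of test compound wells and 100% = no enzyme DMSO wells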
Target sequence (Q9NZ20 whole entry, looked up): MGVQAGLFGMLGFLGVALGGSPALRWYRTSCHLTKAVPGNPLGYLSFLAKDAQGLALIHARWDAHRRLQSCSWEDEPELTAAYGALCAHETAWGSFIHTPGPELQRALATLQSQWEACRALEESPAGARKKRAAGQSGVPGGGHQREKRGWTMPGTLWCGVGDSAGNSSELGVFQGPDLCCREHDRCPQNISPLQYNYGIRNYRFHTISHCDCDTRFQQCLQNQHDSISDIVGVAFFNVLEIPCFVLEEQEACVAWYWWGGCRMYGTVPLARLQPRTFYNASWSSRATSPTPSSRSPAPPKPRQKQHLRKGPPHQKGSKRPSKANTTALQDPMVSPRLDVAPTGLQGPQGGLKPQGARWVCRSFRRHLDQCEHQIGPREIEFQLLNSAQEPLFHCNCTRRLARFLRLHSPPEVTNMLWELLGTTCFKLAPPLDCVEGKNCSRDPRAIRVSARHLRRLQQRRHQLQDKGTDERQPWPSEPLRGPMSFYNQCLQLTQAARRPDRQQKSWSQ
hGIII sPLA2 conf: human group III sPLA2 inhibitors, confirmation, biochemical, QFRET, triplicate | shares compounds with sPLA2-III inh | recombinant hGIII-sPLA2, BODIPY PC-A2 QFRET fluorescence | inhibition, % at 12.2 µM | 2,000 compounds, 34% hits;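 active means mean inhibition across triplicates above the hit cutoff set in the earlier primary screen, cut at about 19% in these data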;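 further: 0% = enzyme with DMSO and 100% = DMSO wells lacking enzyme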
535nm interf: 535nm fluorescence optical interference, confirmation, artefact control for HGIII-sPLA2 inhibitor project, biochemical, QFRET; shares compounds with sPLA2-III inh; BODIPY FL product fluorescence interference; inhibition, % at 12.2 µM; 2,000 compounds, 8.5% hits; AID 743282, 2014;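 active means average inhibition above the solvent-only control mean plus 3 SD, cut at about 6% in these data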;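 further: 0% = DMSO with substrate plus product and 100% = DMSO with substrate alone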
BODIPY interf DR: 535nm fluorescence optical interference, dose response, artefact control for HGIII-sPLA2 inhibitor project, biochemical, QFRET; shares compounds with sPLA2-III inh; BODIPY FL product fluorescence interference, cell-free; IC50, µM; 240 tested, under 10 active; AID 743455, 2014;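 active means IC50 at or below 10 µM; inactive means IC50 above 10 µM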
* hit, by the source's call; i = inactive; x = no result shown.

SMILES	FAS TE block	ADAM10 inh	ADAM17 inh	GRIN3A LBD mod	sPLA2-III inh	hGIII sPLA2 conf	535nm interf	others
O=C1c2cc(Cl)ccc2OC2(CCNCC2)C12CC(c1ccc(Cl)cc1)=NO2 (configuration not stated)	-28	x	x	1	x	x	x
CCCCCCCCCc1conc1C(=O)/C=C/c1ccco1	x	-14	-3	x	24*	-2	-7
CCCCCC[N+](C)(C)CC/C=C1/c2ccccc2Sc2ccc(Cl)cc21	20	-9	2	-4	19*	1	-59
CCC(C)[C@H](NC(=O)N1CCCCC1)C(=O)OC (some centres not stated)	-4	-6	-1	1	23*	0	-4
Cc1ccc(NC(=O)C2CCCN(c3nnc(-n4cccc4)s3)C2)c(C)c1 (configuration not stated)	x	1	1	x	2	x	x
Cc1ccc(S(=O)(=O)NCCC(=O)N2CC(C)OC(C)C2)cc1 (configuration not stated)	-6	-13	-1	4	22*	1	-8
COc1ccc(C(=O)NNC(=S)NC(=O)c2ccc(OC)cc2)cc1	3	-4	0	-10	20*	26*	-10
COC(=O)/C=C1/SC(=NC(=O)c2ccccc2)NC1=O	-14	-2	-6	-8	11	x	x
COC(=O)c1ccc(-c2cccc(CN3CCN(c4ncc(Cc5ccccc5)cn4)CC3)c2)cc1	x	-15	-6	x	6	x	x
Cc1ccc(-c2cnc(N)n2C)cc1C	-21	-5	-2	0	20*	9	-13
Cc1cnc(NC(=O)CSc2nnc3ncccn23)s1	-4	-3	0	-1	4	x	x
Cc1cc(Br)ccc1NC(=O)CNC(=O)CN(C)Cc1nc2ccccc2c(=O)[nH]1	-5	1	-1	1	25*	16	-16
COc1ccc(S[C@]2(C(=O)NCCCN(C)C)CC(=O)N[C@@H]2c2ccc(OC)cc2)cc1	x	-4	-2	x	2	x	x
Cc1ccc(S[C@@H](CCN2CC[C@H](O)CCC2=O)c2ccccc2)cc1	-11	-5	-1	1	1	x	x
Cc1ccc2c(c1)C(CS(=O)(=O)NC1CCCC1)NC2 (configuration not stated)	x	-2	0	x	6	x	x
O=C(C1CCCO1)N1CCN(C2=Nc3ccccc3Sc3ccccc32)CC1 (configuration not stated)	x	1	-1	x	4	x	x
CC(=O)c1sc(Nc2ccccc2)nc1C	-12	-9	-2	x	3	x	x
O=c1c2cc3cc(Cl)ccc3nc2ncn1N1CCCCC1	x	-1	6	x	9	x	x
Fc1ccc(NC(=S)NN2CCOCC2)cc1Cl	-10	-2	1	0	25*	1	0
O=C(NC(=S)NCc1ccco1)c1cccc(Cl)c1	18	4	5	x	1	x	x
CCOC(=O)c1csc(NC(=O)C2CCCN(S(=O)(=O)c3ccc([N+](=O)[O-])cc3)C2)n1 (configuration not stated)	x	5	4	x	-12	x	x
CCOc1ccc(C2OCCC(C)O2)cc1OC (configuration not stated)	-11	-27	0	-3	20*	2	-6
O=C(OC(C(=O)Nc1ccc([N+](=O)[O-])cc1Br)c1ccccc1)c1ccccc1 (configuration not stated)	39	0	-2	-2	1	x	x
C=CCN1C(=O)[C@@H](CC(=O)N2CCOCC2)[C@]2(C(=O)OC)CCCCC=C12	x	1	1	x	9	x	x
CCc1nc(SCC(=O)Nc2ccc(N(C)C)cc2)c2ccccc2n1	-1	0	3	-1	22*	23*	-1
CC(NC(=O)Cc1ccccc1[N+](=O)[O-])c1ccccc1 (configuration not stated)	x	-5	-3	x	23*	-4	-4

Bioassay records deposited in PubChem by several laboratories.
